In the library only some 19% were active in any assay of this set; here they are far more common.
TDP1 cell CPT – DT40-hTDP1 cell growth loss with CPT; chicken DT40 Tdp1-/-;hTDP1 cells + 20 nM CPT, ATP luminescence, 48 h; Potency, µM (highest dose often 46.2 µM), for inactives: at the top dose activity change, negative = growth inhibition, usual class: inhibitors; actives 12% (n = 420,000); AID 686979; also: nearly all actives have a fitted effect of over 55% in size
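Cell growth measured by CellTiter-Glo luminescence after a minimum 48 h, 37 C compound exposure with 20 nM CPT in Tdp1-knockout DT40 cells stably expressing hTDP1, seeded 400/well; qHTS titration format.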
Gal4-VP16 FLuc – inhibits Gal4-VP16 luciferase reporter, ROR gamma counter-screen; Drosophila S2 Gal4-VP16 UAS-luciferase, luminescence, 20 h; Potency, µM (titrated, usually from 53.6 µM), inactives show at the top dose activity, negative = inhibition, most hits filed as inhibitors; actives 3.5% (n = 310,000); AID 2546;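 also: Gal4-VP16 expression switched on by copper sulfate through the metallothionein promoter; nearly all actives have a fitted effect of over 50% in size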
TDP1 block – inhibitors of human tyrosyl-DNA phosphodiesterase TDP1; Q9NUW8; recombinant TDP1, AlphaScreen DNA substrate cleavage; Potency, µM (highest dose often 130 µM), for inactives: at the top dose activity change, negative = inhibition, most hits filed as inhibitors; actives 0.28% (n = 350,000); AID 485290; also: nearly all actives have a fitted effect of over 40% in size
Target sequence (Q9NUW8 whole entry, looked up): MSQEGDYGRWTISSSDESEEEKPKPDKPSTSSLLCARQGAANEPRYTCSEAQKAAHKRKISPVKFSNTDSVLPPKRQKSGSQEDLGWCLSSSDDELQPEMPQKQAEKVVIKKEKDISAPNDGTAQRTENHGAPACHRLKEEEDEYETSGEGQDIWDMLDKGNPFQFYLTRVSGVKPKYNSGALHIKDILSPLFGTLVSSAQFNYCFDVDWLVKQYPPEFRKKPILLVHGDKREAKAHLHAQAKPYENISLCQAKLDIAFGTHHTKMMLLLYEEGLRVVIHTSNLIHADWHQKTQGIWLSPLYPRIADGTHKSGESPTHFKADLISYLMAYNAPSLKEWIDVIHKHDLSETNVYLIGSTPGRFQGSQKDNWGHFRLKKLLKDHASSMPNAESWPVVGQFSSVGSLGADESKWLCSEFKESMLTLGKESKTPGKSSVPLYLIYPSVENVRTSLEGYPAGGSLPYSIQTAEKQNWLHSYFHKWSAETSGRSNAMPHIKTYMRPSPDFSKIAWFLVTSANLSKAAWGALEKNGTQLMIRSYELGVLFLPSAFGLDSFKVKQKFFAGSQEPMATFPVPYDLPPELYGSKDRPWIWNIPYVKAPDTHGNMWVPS
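Steps: enzyme plus compound, 15 min RT; add biotin/phosphotyrosine-FITC oligonucleotide (15 nM final), react 5 min; add donor/acceptor beads (10 ug/ml final), 10 min; read AlphaScreen. Tdp1 at 1 nM final.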
RORg inh – inhibitors of mouse ROR gamma transcriptional activity; P51450; Drosophila S2 Gal4-RORgamma UAS-luciferase reporter, 20 h; Potency, µM (doses to about 53.6 µM), for the others: top-dose activity change, negative = inhibition, most hits filed as inhibitors; actives 5.4% (n = 310,000); AID 2551; also: nearly all actives have a fitted effect of over 60% in size
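In this cell-based reporter format, copper sulfate (700 uM final) drives Gal4–ROR gamma fusion expression from a metallothionein promoter in Drosophila Schneider cells; compounds preincubated 1 hr, reporter read after 20 hr at ambient temperature.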
DT40 TDP1 no CPT – qHTS for Inhibitors of human tyrosyl-DNA phosphodiesterase 1 (TDP1): qHTS in cells in absence of CPT; DT40 Tdp1-/- hTDP1 cells, no CPT, ATP luminescence, 48 h; Potency, µM (titrated, usually from 46.2 µM), inactives show top-dose activity change, negative = growth inhibition, most hits filed as inhibitors; actives 15% (n = 420,000); AID 686978, 2013; also: nearly all actives have a fitted effect of over 55% in size
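Camptothecin absent (DMSO only). Human TDP1-complemented DT40 knockout cells, 400 cells/well, 37 °C for minimum 48 hr; ATP measured via CellTiter-Glo, 30 min dark incubation, luminescence.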
Numbers without * were called inactive; ? = inconclusive; nt = no result given; [ ] = remark or other dose. Calls follow the shape of the dose curve; as a rule, active = well fitted curve in the direction sought with a large enough effect; inconclusive = small, poorly fitted or top-dose-only effect, or another doubt; inactive = no such curve, though single readings can be large; an effect the other way counts as inactive or inconclusive. % is scaled to controls: 0 for no effect and ±100 for the full control effect; potency is read from the fitted curve at half-maximal effect.

SMILES | TDP1 cell CPT | Gal4-VP16 FLuc | TDP1 block | RORg inh | DT40 TDP1 no CPT
COc1ccc(Cl)cc1NC(=S)NCCc1ccc(F)cc1 | ? | 18µM* | 5%[56.1 µM] | 14µM* | 6%
CCCCCOC(=O)c1[nH]c2c(c1C)C(=O)CC(c1ccco1)C2 (configuration not stated) | 0.18µM* | 0% | -1% | ? | 0.16µM*
COc1cccc(N(CC(=O)Nc2ccc3c(c2)OCO3)S(=O)(=O)c2ccccc2)c1 | ? | 20% | 8% | ? | ?
COc1cccc(CNC(=O)c2ccc3c(=O)n4nc(Nc5ccccc5)sc4nc3c2)c1 | 8.2µM* | nt | 8% | nt | ?
COc1cc(NS(=O)(=O)c2ccc3c(c2)CCN3S(C)(=O)=O)cc(OC)c1 | 18µM* | nt | 5% | nt | 5.2µM*
CCC(C)NS(=O)(=O)c1ccc(NS(=O)(=O)c2ccc(F)cc2)cc1 (configuration not stated) | 0% | 15% | 4% | -33% | -14%
COCCSc1nnc(NC(=O)CSCc2ccccc2)s1 | -12% | ? | 6% | 7.9µM* | -12%
COc1ccc(C(C)=O)cc1Cn1c(C)c(C(=O)NCc2cccc(Cl)c2)sc1=O | ? | nt | nt | nt | 21µM*
C=CC1CN(C(=O)OCC(Cl)(Cl)Cl)C2CC3c4ccc(OC)cc4NC3C3CC1C2CO3 (configuration not stated) | ? | nt | nt | nt | 18µM*
O=C(Cn1sc2ccccc2c1=O)Nc1ccc(Cl)cc1 | 5.2µM* | nt | nt | nt | 2.6µM*
C=CC[C@]12C=C(OC)C(=O)C(OC)=C1O[C@@H](c1ccc3c(c1)OCO3)[C@H]2C | -10% | nt | nt | nt | -9%
NC(=O)c1cnn2c(-c3cccc(C(F)(F)F)c3)ccnc12 | 6% | 0% | nt | -8% | 0%
CSC1=NC(C(Cl)(Cl)Cl)N=C(c2ccccc2)N1 (configuration not stated) | 2.6µM* | -1% | 3% | 8% | 3.7µM*
Cc1noc(C)c1COC(=O)c1cccnc1SCC(=O)Nc1ccc2c(c1)OCO2 | ? | -3% | 10% | 24% | ?
CCN(Cc1ccccc1)C(=O)c1ccc(CNS(=O)(=O)c2ccc(C)cc2)cc1 | ? | -16% | 3% | ? | ?
CCOC(=O)C(Cc1ccccc1)c1ccnc2ncnn12 (configuration not stated) | 3% | -13% | -5% | 41% | -1%
COc1cccc(NC(=O)Nc2nnc(Cc3ccc(OC)c(OC)c3)s2)c1 | -29% | 1% | nt | -26% | -29%
Cc1c(Cl)cccc1-n1ncc(C(=O)Nc2ccc3c(c2)OCCO3)c1C1CCN(C(=O)OC(C)(C)C)CC1 | ? | nt | 5% | nt | ?
Cn1c(=O)n(C)c2cc(N3CCOCC3)c(NS(=O)(=O)c3ccc(Cl)cc3)cc21 | ? | nt | 8% | nt | 13µM*
Cc1ccc(-c2nnc(NCc3nc4ccccc4[nH]3)c3ccccc23)cc1S(=O)(=O)N1CCOCC1 | 15µM* | -4% | 0% | 7% | 10µM*
CCC(C)(C)n1nnnc1C(C(C)C)N1CCN(C(=O)c2ccco2)CC1 (configuration not stated) | -6% | -4% | nt | 6% | -10%
CCOC(=O)c1cccc(NC(=O)CCc2nc(-c3ccc(C)cc3)no2)c1 | ? | -29% | 4% | 3.2µM* | 23µM*
CCN1C(=O)/C(=C/c2cn(-c3ccccc3)nc2-c2cccnc2)SC1=S | -8% | nt | nt | nt | -34%
CC(=O)c1ccc(N2CCN(C(=O)/C=C/c3ccc(S(=O)(=O)NCc4ccco4)cc3)CC2)cc1 | 21µM* | -23% | 5% | 22% | 21µM*
S=C(NCc1ccccc1)NCc1cccc(CNC(=S)NCc2ccccc2)c1 | ? | -1% | 5% | -9%[10 µM] | ?
SMILES | TDP1 cell CPT | Gal4-VP16 FLuc | TDP1 block | RORg inh | DT40 TDP1 no CPT
O=C(Nc1ccccc1)C1=C[C@H](c2ccc3c(c2)OCO3)C[C@H](OCCCCO)O1 | 26µM* | -28% | 1% | -45% | ?
COc1ccc(C(CNC(=O)COc2ccc(Cl)c(C)c2)N2CCOCC2)cc1 (configuration not stated) | 21µM* | nt | -3% | nt | ?
CC(=O)Nc1ccc(NC(=O)Cc2sc(C)nc2-c2ccc(C)cc2)cc1 | 32% | -4% | 4% | ? | -9%
COC(=O)c1sccc1NC(=O)CN(C)NS(=O)(=O)c1ccc(Cl)cc1 | ? | 3% | 1% | 1% | 18µM*
COc1cc2c(cc1NC(=S)Nc1cccc3ccccc13)oc1ccccc12 | -19% | 11µM* | 9% | 10µM* | ?
C[C@@H]1[C@H]2CCCC[C@H]2CN(C(=O)OC(C)(C)C)[C@@H]1c1cn(Cc2ccccc2)c2ccc(F)cc12 | ? | nt | 0%[56.1 µM] | nt | 16µM*
CCc1c(C)c(C#N)c2nc3ccccc3n2c1Nc1c(C)n(C)n(-c2ccccc2)c1=O | ? | -3% | -3% | 10% | -29%
COc1ccc(NC(=O)CCNS(=O)(=O)c2cccc3nonc23)cc1Cl | -3% | 27% | 7%[0.0935 µM] | 28% | -16%
CC(C(=O)NN=C(c1ccccc1)c1ccccc1)N1CCOCC1 (configuration not stated) | ? | -16%[10 µM] | 0% | 30% | 16µM*
CCCCCCCn1c(=O)c(C(=O)OC)c(N)c2ccccc21 | 3.3µM* | 1.3µM* | nt | 1.8µM* | 3.3µM*
CC(CO)NS(=O)(=O)c1ccc(Br)cc1F (configuration not stated) | -7% | nt | nt | nt | -3%
Cc1c(NC(=O)Nc2ccccc2C(F)(F)F)c(=O)n(-c2ccccc2)n1C | -4% | 0% | -2%[12.3 µM] | 0% | 15%
CCOC(=O)C1=C[C@@H](C(C)(C)C)N(S(=O)(=O)c2ccc(C)cc2)[C@H]1c1cccc(Cl)c1 | 15µM* | nt | nt | nt | 13µM*
COC(CN(C)C(=O)C1CCC(CNS(=O)(=O)c2ccc(C)cc2)CC1)OC (configuration not stated) | ? | -10% | nt | -1% | ?
O=C1S/C(=C/c2ccccc2)C(=O)N1CC(O)Cn1c2ccccc2c2ccccc21 (configuration not stated) | 23µM* | -16% | 5% | -1% | 23µM*
CCc1ccc(NC(=S)N2CCCC2)cc1 | 2% | -23% | 2% | ? | 3%
Cc1cc(=O)n2[nH]c(NC(=O)c3cccc(Cl)c3)nc2n1 | -1% | nt | 0% | nt | ?
N#CC1=C(N)OC2=C(CCc3ccccc32)C1c1ccccc1 (configuration not stated) | 0.82µM* | -5% | 3% | -3% | 0.92µM*
CCOc1ccc(CC(=O)NCc2cn3c(C)csc3n2)cc1 | 1% | 5% | 2% | 3% | -21%
Cc1oc(CSCCSCc2cc(C(=O)O)c(C)o2)cc1C(=O)O | 4% | -7% | nt | -1% | -26%
O=[N+]([O-])c1cccc(-c2nc(Oc3ccc(Cl)cc3)c3ccccc3n2)c1 | nt | -2% | 0% | 32% | nt

Screening results deposited in PubChem BioAssay by National Center for Advancing Translational Sciences (NCATS).
